# Test results taken from PubChem BioAssay (Tox21).
# Inconclusive results are not listed. Entries that show only a call come without a potency. Values without a mark were called inactive. Active and inactive are the calls of the source. The call rests on the fitted dose curve; in most records, active means well fitted curve in the direction sought with a large enough effect in the repeat runs; inconclusive means weak or mixed curves; inactive means no such curve, though single readings can be large; an effect the other way counts as inactive or inconclusive.
# Experiment: qHTS RealTime-Glo MT Cell Viability Assay in HEK293 cells - 16 hour (AID 1224872); further: top concentration of the series differs between compounds; nearly all actives have a fitted effect of over 50% in size
# Conditions: RealTime-Glo luminescence; series mostly up to 76.8 µM; activity change, negative = cytotoxicity: at the top concentration
# How it was run: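 Luminescence generated by NanoLuc from substrate produced by living HEK293 cells served as the viability signal. Each value reflects the reading at its stated time point during continuous 40 h compound exposure at 37 C.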
Compound,Potency,"activity change, negative = cytotoxicity"
Cn1cnc2c1c(=O)[nH]c(=O)n2C,inactive,–
CN/C(=C\[N+](=O)[O-])NCCSCc1ccc(CN(C)C)o1,inactive,–
CC(=O)c1ccc(S(=O)(=O)NC(=O)NC2CCCCC2)cc1,inactive,–
Cc1cccc2ccccc12,inactive,–
CCOC(=O)C(C)(C)Oc1ccc(Cl)cc1,inactive,–
NC(=O)NO,inactive,–
COCC(C)N (stereo not given),inactive,–
COC(=O)c1ccc(C=O)cc1,inactive,–
O=C1OC(c2ccc(O)cc2)(c2ccc(O)cc2)c2ccccc21,–,0.257% [at 35.3 µM]
CCCCOCCOCCSC#N,inactive,–
Cc1c(N(C)CS(=O)(=O)O)c(=O)n(-c2ccccc2)n1C,inactive,–
O=C(O)CCCCC1CCSS1 (stereo not given),inactive,–
CC(C)(C)NCC(O)c1ccc(O)c(CO)c1 (stereo not given),inactive,–
O=C(O)Cc1cccc2ccccc12,inactive,–
CC1=C(/C=C/C(C)=C/C=C/C(C)=C/C(=O)O)C(C)(C)CCC1,inactive,–
C[C@]12C[C@H](O)[C@H]3[C@@H](CCC4=CC(=O)CC[C@@]43C)[C@@H]1CC[C@@H]2C(=O)CO,inactive,–
CCCCOCCOCCOC(C)=O,inactive,–
COc1ccccc1NC(=O)CC(C)=O,inactive,–
CCCCOC(=O)CCCCCCCCC(=O)OCCCC,inactive,–
Cc1cccc(C)c1O,inactive,–
NC(=O)OCC(COC(N)=O)c1ccccc1,inactive,–
COc1cc(O)c(C(=O)c2ccccc2)cc1S(=O)(=O)O,inactive,–
C#C[C@]1(O)CC[C@H]2[C@@H]3CCc4cc(O)ccc4[C@H]3CC[C@@]21C,–,-25.2% [at 35.3 µM]
CCN(CC)CCOC(=O)c1ccc(N)cc1,inactive,–
N[C@@H](Cc1c[nH]c2ccccc12)C(=O)O,inactive,–
CCN1CCCC1=O,inactive,–
Nc1cccc(N)c1,inactive,–
CC(=O)Oc1ccccc1C(=O)O,inactive,–
COCCOCCOC,inactive,–
CC(=O)OC/C=C(C)/C=C/C=C(C)/C=C/C1=C(C)CCCC1(C)C,inactive,–

# Experiment: qHTS RealTime-Glo MT Cell Viability Assay in HepG2 cells - 8 hour (AID 1224873); further: nearly all actives have a fitted effect of over 55% in size
# Conditions: RealTime-Glo luminescence; series mostly up to 76.8 µM; viability change, negative = cytotoxic: at the top concentration
# How it was run: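 HepG2 cells mixed with RealTime-Glo MT reagents (NanoLuc plus cell-permeant prosubstrate) were seeded at 600 cells/well, incubated 5 h at 37 C/5% CO2, then pinned with compounds in DMSO; nonlytic luminescence tracked viability during 40 h treatment.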
row,Compound,outcome
1,Cn1cnc2c1c(=O)[nH]c(=O)n2C,inactive
2,CN/C(=C\[N+](=O)[O-])NCCSCc1ccc(CN(C)C)o1,inactive
3,CC(=O)c1ccc(S(=O)(=O)NC(=O)NC2CCCCC2)cc1,inactive
4,Cc1cccc2ccccc12,inactive
5,CCOC(=O)C(C)(C)Oc1ccc(Cl)cc1,inactive
6,NC(=O)NO,inactive
7,COCC(C)N (stereo not given),inactive
8,COC(=O)c1ccc(C=O)cc1,inactive
9,O=C1OC(c2ccc(O)cc2)(c2ccc(O)cc2)c2ccccc21,inactive
10,CCCCOCCOCCSC#N,inactive
11,Cc1c(N(C)CS(=O)(=O)O)c(=O)n(-c2ccccc2)n1C,inactive
12,O=C(O)CCCCC1CCSS1 (stereo not given),inactive
13,CC(C)(C)NCC(O)c1ccc(O)c(CO)c1 (stereo not given),inactive
14,O=C(O)Cc1cccc2ccccc12,inactive
15,CC1=C(/C=C/C(C)=C/C=C/C(C)=C/C(=O)O)C(C)(C)CCC1,inactive
16,C[C@]12C[C@H](O)[C@H]3[C@@H](CCC4=CC(=O)CC[C@@]43C)[C@@H]1CC[C@@H]2C(=O)CO,inactive
17,CCCCOCCOCCOC(C)=O,inactive
18,COc1ccccc1NC(=O)CC(C)=O,inactive
19,CCCCOC(=O)CCCCCCCCC(=O)OCCCC,inactive
20,Cc1cccc(C)c1O,inactive
21,NC(=O)OCC(COC(N)=O)c1ccccc1,inactive
22,COc1cc(O)c(C(=O)c2ccccc2)cc1S(=O)(=O)O,inactive
23,C#C[C@]1(O)CC[C@H]2[C@@H]3CCc4cc(O)ccc4[C@H]3CC[C@@]21C,inactive
24,CCN(CC)CCOC(=O)c1ccc(N)cc1,inactive
25,N[C@@H](Cc1c[nH]c2ccccc12)C(=O)O,inactive
26,CCN1CCCC1=O,inactive
27,Nc1cccc(N)c1,inactive
28,CC(=O)Oc1ccccc1C(=O)O,inactive
29,COCCOCCOC,inactive
30,CC(=O)OC/C=C(C)/C=C/C=C(C)/C=C/C1=C(C)CCCC1(C)C,inactive
